According to paper PMC12350791:

What follows are substances tested against HNRNPU (UniProt Q00839) (assay: cross-linking mass spectrometry). Conditions: DSBSO, in cells or nuclear extract, not told apart.
Sequence of HNRNPU (Q00839 whole entry): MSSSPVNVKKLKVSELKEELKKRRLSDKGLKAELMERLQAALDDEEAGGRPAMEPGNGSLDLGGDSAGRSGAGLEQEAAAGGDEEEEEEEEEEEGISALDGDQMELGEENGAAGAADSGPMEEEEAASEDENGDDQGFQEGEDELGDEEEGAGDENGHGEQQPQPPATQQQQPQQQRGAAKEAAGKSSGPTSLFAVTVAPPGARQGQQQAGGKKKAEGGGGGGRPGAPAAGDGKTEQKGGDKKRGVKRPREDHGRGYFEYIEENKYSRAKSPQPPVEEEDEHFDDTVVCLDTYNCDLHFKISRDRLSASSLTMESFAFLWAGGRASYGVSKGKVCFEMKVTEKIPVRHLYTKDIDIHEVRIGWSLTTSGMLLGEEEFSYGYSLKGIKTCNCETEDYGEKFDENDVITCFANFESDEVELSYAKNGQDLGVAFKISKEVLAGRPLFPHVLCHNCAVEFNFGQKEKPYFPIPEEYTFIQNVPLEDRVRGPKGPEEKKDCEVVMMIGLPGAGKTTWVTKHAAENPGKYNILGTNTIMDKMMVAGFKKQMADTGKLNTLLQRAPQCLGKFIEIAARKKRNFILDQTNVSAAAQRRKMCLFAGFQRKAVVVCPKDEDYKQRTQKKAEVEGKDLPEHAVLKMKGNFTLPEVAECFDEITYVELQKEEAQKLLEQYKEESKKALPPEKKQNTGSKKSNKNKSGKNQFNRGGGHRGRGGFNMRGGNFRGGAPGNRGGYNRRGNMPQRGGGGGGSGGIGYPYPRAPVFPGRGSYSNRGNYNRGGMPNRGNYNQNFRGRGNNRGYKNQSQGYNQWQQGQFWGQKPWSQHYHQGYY

Sequence of HNRNPDL, O14979 (O14979 whole entry): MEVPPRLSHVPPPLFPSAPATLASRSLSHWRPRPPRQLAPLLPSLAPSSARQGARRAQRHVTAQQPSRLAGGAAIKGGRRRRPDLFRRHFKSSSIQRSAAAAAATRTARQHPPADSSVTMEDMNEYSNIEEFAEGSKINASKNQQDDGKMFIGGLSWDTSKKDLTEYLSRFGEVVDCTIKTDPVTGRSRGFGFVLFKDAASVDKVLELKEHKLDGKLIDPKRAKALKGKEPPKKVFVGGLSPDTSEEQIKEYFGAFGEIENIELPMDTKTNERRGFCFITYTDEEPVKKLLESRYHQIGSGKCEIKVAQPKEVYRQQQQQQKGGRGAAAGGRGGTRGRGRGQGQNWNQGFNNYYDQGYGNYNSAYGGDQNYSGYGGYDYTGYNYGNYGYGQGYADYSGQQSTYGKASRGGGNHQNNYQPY
Sequence of GART, P22102 (P22102 whole entry): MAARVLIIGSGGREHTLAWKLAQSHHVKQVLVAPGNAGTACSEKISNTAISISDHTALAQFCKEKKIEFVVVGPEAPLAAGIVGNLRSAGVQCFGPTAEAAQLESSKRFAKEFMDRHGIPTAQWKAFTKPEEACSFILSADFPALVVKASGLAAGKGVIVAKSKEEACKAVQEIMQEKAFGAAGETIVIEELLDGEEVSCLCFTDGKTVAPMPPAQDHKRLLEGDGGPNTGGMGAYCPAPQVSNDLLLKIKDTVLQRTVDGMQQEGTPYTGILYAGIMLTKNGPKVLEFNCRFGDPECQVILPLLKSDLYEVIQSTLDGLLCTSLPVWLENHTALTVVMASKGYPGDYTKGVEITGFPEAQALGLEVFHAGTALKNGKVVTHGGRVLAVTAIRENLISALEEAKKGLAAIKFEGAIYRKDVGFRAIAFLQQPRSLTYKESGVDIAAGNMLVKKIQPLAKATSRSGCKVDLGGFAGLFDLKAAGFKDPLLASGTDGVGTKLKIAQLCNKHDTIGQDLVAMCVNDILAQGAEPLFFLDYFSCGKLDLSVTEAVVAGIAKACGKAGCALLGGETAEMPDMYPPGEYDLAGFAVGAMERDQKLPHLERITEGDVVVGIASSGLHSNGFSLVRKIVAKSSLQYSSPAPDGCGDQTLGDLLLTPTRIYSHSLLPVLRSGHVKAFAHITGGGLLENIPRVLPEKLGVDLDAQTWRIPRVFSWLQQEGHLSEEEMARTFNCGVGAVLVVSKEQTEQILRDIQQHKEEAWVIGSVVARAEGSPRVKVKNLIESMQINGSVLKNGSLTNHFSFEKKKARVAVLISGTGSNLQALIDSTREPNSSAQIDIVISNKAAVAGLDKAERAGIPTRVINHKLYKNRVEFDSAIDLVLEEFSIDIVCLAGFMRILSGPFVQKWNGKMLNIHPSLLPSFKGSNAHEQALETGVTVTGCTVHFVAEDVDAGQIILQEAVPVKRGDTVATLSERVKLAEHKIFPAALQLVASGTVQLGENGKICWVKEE
Sequence of HNRNPR, O43390 (O43390 whole entry): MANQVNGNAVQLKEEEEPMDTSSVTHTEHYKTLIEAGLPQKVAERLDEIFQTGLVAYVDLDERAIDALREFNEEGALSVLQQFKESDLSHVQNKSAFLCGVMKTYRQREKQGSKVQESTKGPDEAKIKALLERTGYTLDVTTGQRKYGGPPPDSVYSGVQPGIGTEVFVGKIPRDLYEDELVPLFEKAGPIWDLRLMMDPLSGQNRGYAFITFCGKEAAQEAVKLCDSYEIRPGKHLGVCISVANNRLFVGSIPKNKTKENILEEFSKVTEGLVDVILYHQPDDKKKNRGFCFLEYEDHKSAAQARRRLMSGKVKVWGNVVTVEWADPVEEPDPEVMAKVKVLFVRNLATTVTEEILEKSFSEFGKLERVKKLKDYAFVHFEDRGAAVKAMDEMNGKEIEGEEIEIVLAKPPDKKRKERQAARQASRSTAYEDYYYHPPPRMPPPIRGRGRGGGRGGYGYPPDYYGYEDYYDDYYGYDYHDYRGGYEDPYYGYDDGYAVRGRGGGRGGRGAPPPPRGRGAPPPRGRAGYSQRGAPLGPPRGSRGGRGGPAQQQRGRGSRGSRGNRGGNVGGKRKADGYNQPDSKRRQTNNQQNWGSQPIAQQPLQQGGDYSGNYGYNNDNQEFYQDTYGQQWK

HNRNPDL, O14979 was tested. Which cross-linked residues did it give?
The cross-linked residues was “K302 - K352”.

How did the cross-linked residues turn out when GART, P22102 was run?
The cross-linked residues was “K251 - K331”.

With HNRNPR, O43390 as the substance, how does the cross-linked residues read?
Its cross-linked residues is “K359 - K181”.
